We go through 58 molecules from PubChem BioAssay AID430 (Sanford-Burnham Center for Chemical Genomics, 2006).

In all, about 63,000 compounds went through this assay and about 1,100 (1.7%) were called active. This is one part of a sample in which actives are shown more often than they occur. Rule as the data show it: active = cytotoxicity above about 50%; inactive = the rest. Potency and affinity values are given separately.

This experiment in a line: cytotoxicity in HPDE-C7 cells, cell-based, fluorescence, HTS (AID 430).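 Also: cells exposed to compound for 48 hours before viability readout; 0% = vehicle and 100% = reference cytotoxic drug.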 As to conditions: HPDE-C7 pancreatic duct cells viability, at 10 µM, active compounds read high.
`CN1CCN(c2ncnc3c2[nH]c2ccc(F)cc23)CC1`: the cytotoxicity is 6.4% (inactive).
The value for `COc1ccc(-n2c(NC(=O)c3ccco3)c(C#N)c3nc4ccccc4nc32)cc1` was 5.6% (inactive); that for `CC(=O)NC1(c2cccc(F)c2)CCN(C(=O)Nc2ccc(C#N)cc2)CC1` was -15% (inactive); that for `O=c1c2ccccc2[nH]c(=S)n1CCN1CCN(Cc2ccccc2)CC1` was -3.8% (inactive).
The value for `CC1=C(C)C(=O)NC(Nc2nc(C)c3cc(C)cc(C)c3n2)N1` (stereo not drawn) was 86.5% (active); that for `Cc1oc(-c2ccc(Cl)cc2)nc1CN1CCC(C(=O)NCc2cccnc2)CC1` was -28.8% (inactive).
For `CC1CN(C2CCCCC2)c2nc3c(c(=O)[nH]c(=O)n3C)n2C1` (stereo not drawn) the value was -2% (inactive).
On to `Nc1nnnn1/N=C/c1cccc(Oc2ccccc2)c1`, for which the cytotoxicity is -9.6% (inactive).
Take `CCC(=O)Oc1ccc(-c2nc(-c3cccnc3)no2)cc1`: the cytotoxicity was -4.4% (inactive).
For `CC(C)NC(=O)Cn1c(SCC(=O)N2CCCc3ccccc32)nc2ccccc21` the value was -5.8% (inactive); for `Cc1ccc(N2CCN(C(=O)c3ccccc3)CC2)c(C)c1`, -29.9% (inactive).
For `Clc1ccc(Cn2ncc3c(NCc4ccco4)ncnc32)c(Cl)c1` the value was 51.5% (active).
For `CC(c1ccccc1)N1CNc2c(c(=O)n(C)c(=O)n2C)C1` (stereo not drawn) the value was -8.9% (inactive); for `CCCC(=O)N1CCN(c2ccc(C(=O)c3ccc(OC)c(Br)c3)cc2F)CC1`, 58.1% (active); for `O=C(CCn1c(=O)oc2ccccc21)N1CCCCCC1`, 10.9% (inactive).
In the case of `O=C(Nc1nnc(-c2cccs2)o1)c1cccc(F)c1`, the cytotoxicity was 41.3% (inactive).
For `Cc1ccc(Oc2ccc(NC(=O)c3ccco3)cc2)cc1` the value was 78.8% (active); for `COc1ccc(-n2nc3c(c2NC(=O)c2cc4ccccc4oc2=O)CS(=O)(=O)C3)cc1`, -14.8% (inactive).
The value for `CCn1c(C(O)c2ccccc2)nc2ccccc21` (stereo not drawn) was -4.3% (inactive); that for `O=C(Nc1cc(C(F)(F)F)ccc1N1CCOCC1)c1ccco1` was 1.1% (inactive); that for `CCOc1c(OC)cccc1C1CC(=O)Nc2cc(OC)c(OC)cc21` (stereo not drawn) was 7.3% (inactive).
On to `Cc1cc(C)c2[nH]c(=O)c(CN(Cc3ccco3)C(=O)C3CCCO3)cc2c1` (stereo not drawn), for which the cytotoxicity is -9.6% (inactive).
The value for `CCC(=O)Nc1cc(NC(=O)CSc2ncc(-c3ccc(F)cc3)n2Cc2ccco2)ccc1C` was 3.8% (inactive); that for `Cc1ccc(C(=O)NCc2ccc3c(c2)OCO3)cc1S(=O)(=O)N1CCOCC1` was -5.3% (inactive).
With `O=C(NCc1cccnc1)c1cc(-c2ccco2)on1`, the cytotoxicity was 1.9% (inactive).
For `COc1ccc(-c2[nH]ncc2-c2ccc(Cl)cc2)c(O)c1` the value was 41.2% (inactive); for `Cc1cc(C(=O)NCc2ccccc2)c(=O)[nH]c1C`, -2.3% (inactive).
For `CCOCCCNC(=O)Cn1ncc2c(=O)oc3ccccc3c21` the value was -3.8% (inactive).
For `COc1cc(Br)cc(CN2CCN(C=O)CC2)c1O` the value was -1.6% (inactive); for `O=C(O)c1ccc(CNC(=O)c2ccc(Br)o2)cc1`, 0.5% (inactive); for `CCN(CC)S(=O)(=O)c1cccc(C(=O)Nc2nncs2)c1`, -14.1% (inactive).
Regarding `O=C(CCCSc1nc2ccccc2s1)Nc1nccs1`, the cytotoxicity is -2.3% (inactive).
The value for `CC(=O)c1cc2c(cc1NS(=O)(=O)c1ccc3c(c1)OCCO3)OCO2` was 36.4% (inactive).
For `CC(Sc1ccc2ccccc2n1)C(=O)O` (stereo not drawn) the value was 4.7% (inactive); for `COc1ccc(CNC(=O)c2cc(-c3ccccc3O)n[nH]2)cc1`, -14.7% (inactive); for `CC(C)(C)N1C(=O)Cc2c1nc(N)c1c(N)nc(N3CCCCC3CO)c(C#N)c21` (stereo not drawn), 54.6% (active).
`COc1ccc(-c2oc3ncn(CCN4CCOCC4)c(=N)c3c2-c2ccc(OC)cc2)cc1`: the cytotoxicity was 16% (inactive).
For `COc1ccccc1N1CCN(c2ccc(-c3ccccc3)nn2)CC1` the value was 61.1% (active); for `Cc1ccc2cc(CN(Cc3nnnn3Cc3ccco3)CC3CCCO3)c(=O)[nH]c2c1C` (stereo not drawn), -0.4% (inactive); for `CCOC(=O)c1c(C)[nH]c(C(=O)Cn2c(=O)c3c(ncn3CC)n(Cc3ccccc3)c2=O)c1C`, 4.9% (inactive).
For `COc1cccc(CN(C)C(=O)c2ccc(S(=O)(=O)N3CCCC3)cc2)c1OC` the value was -5.4% (inactive); for `CC(C)(C)SCCNS(=O)(=O)c1ccc(F)cc1`, 5.7% (inactive).
On to `COc1cccc(N2CCN(c3ncnc4c3[nH]c3ccc(F)cc34)CC2C)c1` (stereo not drawn), for which the cytotoxicity is 114% (active).
The value for `Cn1cccc1Cc1nnc(SCC(=O)Nc2ccccc2)n1-c1ccc(F)cc1` was 0% (inactive); that for `COc1cc(C(=O)Nc2nc3ccccc3[nH]2)cc(OC)c1OC` was -19.5% (inactive).
For `CCN1CCN(C(=O)c2nn(-c3ccc(OC)cc3)c(=O)c3c2c2ccccc2n3C)CC1` the value was -10.7% (inactive); for `O=S(=O)(c1ccc(Cl)cc1)N1CCSC1c1ccco1` (stereo not drawn), 8.1% (inactive); for `O=C(O)C1C2CCC(O2)C1C(=O)NCCC1=CCCCC1` (stereo not drawn), 21.4% (inactive).
On to `Cc1cc(C)c(C#N)c(SCS(=O)Cc2ccccc2)n1` (stereo not drawn), for which the cytotoxicity is -16.4% (inactive).
For `CCOC(=O)c1[nH]c2ccccc2c1NC(=O)CN1CCCCC1` the value was -4.1% (inactive).
For `CC1(C)CC(=O)C(C=NC2CCCCC2)=C(O)C1` the value was -6.9% (inactive); for `CSC1=C(C#N)C2(CCCC2)C(C#N)=C(N)N1`, 22.6% (inactive); for `CCOC(=O)C1=C(C)NC2=C(C(=O)CCC2)C1c1ccc(N(C)C)cc1` (stereo not drawn), 1.2% (inactive).
For `Fc1ccc(Br)cc1C1C=C(c2ccc(Br)s2)Nc2ncnn21` (stereo not drawn) the value was 55% (active).
For the molecule `CCOc1ccc(-c2n[nH]c(C)c2Oc2ccc(OC)cc2)c(O)c1`, the cytotoxicity is 5.9% (inactive).
For `CC1CCCN(S(=O)(=O)c2ccc(C(=O)Nc3nnc(-c4ccccc4Cl)o3)cc2)C1` (stereo not drawn) the value was 60.8% (active).
The value for `Cc1cc(NC(=O)CCCS(=O)(=O)c2nc(-c3cccs3)cc(C(F)(F)F)n2)no1` was 3.6% (inactive).
As for `COc1ccc(S(=O)(=O)Nc2cccc(Cl)c2)cc1OC`, the cytotoxicity is 13.9% (inactive).
